Compound activity (PubChem BioAssay)
Rows were chosen to be rich in hits. Some 4% of all compounds tested hit in one or more screens of this group.
GDH-TPI counter: GDH-TPI coupled enzyme inhibition counter-screen. GDH-TPI coupled enzyme counterscreen, NADH absorbance. inhibition, % at 4.8 µM. 1.2% of 360,000 active;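 note: 0% = DMSO wells and 100% = wells lacking the enzyme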
MazF activator: activators of E. coli MazEF toxin-antitoxin RNase; AID 504720; activation, % at 20 µM; FAM/BHQ RNA-DNA oligo cleavage fluorescence, 5 h; 0.32% of 350,000 active; P0AE70; in the data active = activation above about 50%
Target sequence (P0AE70 whole entry, looked up): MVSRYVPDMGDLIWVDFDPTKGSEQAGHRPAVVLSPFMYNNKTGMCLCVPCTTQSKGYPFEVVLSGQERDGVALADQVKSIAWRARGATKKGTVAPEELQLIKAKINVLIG
FBA Mtb inh: Mtb fructose-bisphosphate aldolase inhibition. P9WQA3. purified M. tuberculosis FBA, fluorescence read-out. inhibition, % at 1 µM. 2.3% of 360,000 active. AID 588726; in the data active = inhibition above about 27%;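 note: 0% = vehicle and 100% = reference inhibitor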
Target sequence (P9WQA3 whole entry, looked up): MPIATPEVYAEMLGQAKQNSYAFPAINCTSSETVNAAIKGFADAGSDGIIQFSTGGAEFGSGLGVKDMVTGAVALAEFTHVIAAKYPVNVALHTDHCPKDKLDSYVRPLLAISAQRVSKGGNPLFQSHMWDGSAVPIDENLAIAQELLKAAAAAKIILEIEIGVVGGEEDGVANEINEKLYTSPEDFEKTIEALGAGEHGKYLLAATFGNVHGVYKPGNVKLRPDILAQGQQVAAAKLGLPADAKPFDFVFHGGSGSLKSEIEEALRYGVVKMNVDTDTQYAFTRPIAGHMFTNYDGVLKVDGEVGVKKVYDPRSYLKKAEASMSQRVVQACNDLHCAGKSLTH
Mtb bLac sens: beta-lactam sensitization of Mtb H37Rv | inhibition, % at 25 µM | 0.27% of 330,000 active | M. tuberculosis H37Rv growth with meropenem, percent inhibition; call rule not given here;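 note: growth measured after seven days incubation then overnight dye step; 0% = bacteria only wells and 100% = bacteria with antibiotic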
CCHF vOTU inh: CCHFV vOTU protease inhibition; 0.55% of 370,000 active; AID 651958; Pep-AMC fluorescence; inhibition, % at 11.5 µM; note: 0% = vehicle wells with enzyme and 100% = no enzyme wells
* = called active by the depositor. Cut-off read from the data, not from the text of the source, unless noted: active = inhibition above about 30%; inactive = the rest.

CN(CC(=O)Nc1ccc(F)cc1)C(=O)CSc1nncs1 was read as GDH-TPI counter 11.0, MazF activator -3.1, FBA Mtb inh 3.6, Mtb bLac sens -6.4 and CCHF vOTU inh -6.1.
CCC(=O)N1CCc2cc(Br)c(S(=O)(=O)NCc3ccccc3OC)cc21 was read as CCHF vOTU inh -2.3.
`N#Cc1c(-c2ccco2)cc(-c2ccccn2)nc1N` gave GDH-TPI counter 14.9, MazF activator 4.3, FBA Mtb inh 193.8*, Mtb bLac sens 15.1 and CCHF vOTU inh -124.4.
Screening O=C(c1cc2c(ccc3ccccc32)oc1=O)N1CCCC1 returned GDH-TPI counter 15.9, MazF activator 13.2, FBA Mtb inh 166.0*, Mtb bLac sens -5.1 and CCHF vOTU inh -163.4.
CC(C)CCNC(=O)c1cc2c(=O)n3ccccc3nc2s1 was read as GDH-TPI counter 25.9, MazF activator 6.3, FBA Mtb inh 120.8*, Mtb bLac sens 0.0 and CCHF vOTU inh -238.1.
Screening O=C(NCc1ccc(C(=O)N2CCCC2)cc1)c1cccc(Br)c1 returned CCHF vOTU inh -2.3.
`NS(=O)(=O)c1ccc(-c2ccc(C=O)o2)cc1` gave GDH-TPI counter 34.1*, MazF activator 3.7, FBA Mtb inh 5.5, Mtb bLac sens 2.5 and CCHF vOTU inh -1.1.
Cc1ccc2sc(-c3ccc(NC(=O)/C=C\C(=O)O)cc3)nc2c1 was read as GDH-TPI counter 22.0, MazF activator 3.3, FBA Mtb inh active and CCHF vOTU inh -323.3.
`CCc1nnc(NC(=O)c2ccc(NS(=O)(=O)c3ccccc3)cc2)s1` gave GDH-TPI counter 34.1*, MazF activator 6.5, FBA Mtb inh 10.4, Mtb bLac sens -19.0 and CCHF vOTU inh 6.6.
For O=C(NC1CCCCN(Cc2ccc(Cl)cc2)C1=O)C1C2CC3CC(C2)CC1C3 (centres undefined) the results were CCHF vOTU inh 1.5.
COC(=O)Cc1c(C)c2ccc(OCC(=O)N3CCOCC3)cc2oc1=O was read as GDH-TPI counter 26.1, MazF activator 9.0, FBA Mtb inh 123.3*, Mtb bLac sens 3.1 and CCHF vOTU inh -38.8.
Screening COc1ccc(-c2cc3nc4n(c(=O)c3s2)CCC4)cc1 returned GDH-TPI counter 13.4, MazF activator 6.3, FBA Mtb inh active, Mtb bLac sens 4.2 and CCHF vOTU inh -91.7.
Screening O=C(NCc1ccco1)c1nn2c(C(F)(F)F)cc(-c3cccs3)nc2c1Br returned GDH-TPI counter 0.6, MazF activator 10.3, FBA Mtb inh -2.3, Mtb bLac sens -6.6 and CCHF vOTU inh 1.6.
Clc1ccc([C@H]2OC[C@@]3(CNCCc4c[nH]c5ccccc45)CS[C@H](c4ccc(Cl)cc4)N23)cc1 was read as CCHF vOTU inh 19.9.
For Cc1nnc(NC(=O)c2oc3ccccc3c2C)s1 the results were GDH-TPI counter 3.2, MazF activator 2.2, FBA Mtb inh -0.3, Mtb bLac sens -8.2 and CCHF vOTU inh 10.2.
For COC(=O)[C@]12C[C@H](CC(=O)NCc3cccc4ccccc34)C(=O)N(Cc3ccccc3)C1=C[C@H](C(C)(C)C)O[C@@H]2C the results were CCHF vOTU inh 25.7.
N=c1oc2ccc3ccccc3c2cc1-c1nc(-c2ccccc2)cs1 was read as GDH-TPI counter -9.9, MazF activator -37.6, FBA Mtb inh 0.6, Mtb bLac sens 8.1 and CCHF vOTU inh -17.6.
`CCNC(=O)N(C)[C@H]1C[C@H]2c3[nH]c4c(-c5cccc(C)c5)cccc4c3CCN2C[C@H]1[C@H](C)O` gave CCHF vOTU inh 5.0.
Screening Cc1cc(-c2ccccc2)nc(N/N=C/c2ccc(N(C)C)cc2)n1 returned GDH-TPI counter 31.3*, MazF activator 5.5, FBA Mtb inh -0.2, Mtb bLac sens 97.4 and CCHF vOTU inh 8.5.
O=C(Nc1nccs1)c1ccccc1Br was read as GDH-TPI counter 9.4, MazF activator 10.1, FBA Mtb inh 0.8, Mtb bLac sens -7.2 and CCHF vOTU inh -8.9.
`O=C(c1ccco1)n1c(=S)nc2ccccn21` gave GDH-TPI counter 52.0*, MazF activator 5.2, FBA Mtb inh -3.9, Mtb bLac sens -1.9 and CCHF vOTU inh 3.2.
For Cc1ccc2nc(-c3cccc(SC4CCCCC4)c3)c(NCc3ccccc3)n2c1 the results were GDH-TPI counter 9.2, MazF activator -1.8, FBA Mtb inh 18.6, Mtb bLac sens 0.4 and CCHF vOTU inh -10.1.
Cc1ccc(-c2ccc(/C=N\n3cnnc3)o2)c(Br)c1 was read as GDH-TPI counter 45.3*, MazF activator 4.5, FBA Mtb inh 4.5, Mtb bLac sens 10.0 and CCHF vOTU inh 1.5.
`C#CCn1c2ccccc2c2nc3ccccc3nc21` gave GDH-TPI counter 14.4, MazF activator -7.8, FBA Mtb inh 2.8, Mtb bLac sens 4.1 and CCHF vOTU inh -3.6.
`COc1cc(OCc2ccccc2)c2c(CCC(=O)O)cc(=O)oc2c1` gave GDH-TPI counter 21.6, MazF activator 0.5, FBA Mtb inh active and CCHF vOTU inh -287.6.
Screening O=C(N/N=C/c1c[nH]c2ccccc12)c1ccc(O)c(O)c1 returned GDH-TPI counter 36.1*, MazF activator 6.4, FBA Mtb inh -1.2, Mtb bLac sens 1.9 and CCHF vOTU inh 11.5.
Cc1ccc(NP(=O)(c2ccc(N(C)C)cc2NC(=O)c2cccs2)N2CCOCC2)cc1 (centres undefined) was read as GDH-TPI counter 16.2, MazF activator 2.4, FBA Mtb inh -2.0, Mtb bLac sens -1.3 and CCHF vOTU inh 10.0.
For CCc1ccc2c(CSc3nnnn3C)cc(=O)oc2c1 the results were GDH-TPI counter 33.8*, MazF activator 0.1, FBA Mtb inh 8.1, Mtb bLac sens -6.1 and CCHF vOTU inh -6.1.
COCc1cc(=O)n2[nH]c(C)c(-c3ccc(Cl)cc3)c2n1 was read as GDH-TPI counter 7.6, MazF activator -6.2, FBA Mtb inh 135.3* and CCHF vOTU inh -19.8.
`O=C1N2CCc3ccccc3C2CS(=O)(=O)N1CCc1ccccc1` (centres undefined) gave CCHF vOTU inh -0.1.
For CN(C)c1ccc(-c2nc3ccccc3n2C)cc1 the results were GDH-TPI counter 17.7, MazF activator -16.6, FBA Mtb inh active, Mtb bLac sens -4.6 and CCHF vOTU inh -81.4.
`N#C/C(=C\c1cn(CCOc2ccccc2)c2ccccc12)C(=O)NCc1cccs1` gave GDH-TPI counter 4.4, MazF activator 59.3*, FBA Mtb inh -1.3, Mtb bLac sens -5.5 and CCHF vOTU inh -5.6.
Nc1cc(Cl)ccc1C(=O)OCC(=O)NC1CCCCC1 was read as GDH-TPI counter -0.3, MazF activator 1.0, FBA Mtb inh 12.9, Mtb bLac sens 0.1 and CCHF vOTU inh -26.2.
`O=C(Nc1ccc(C(=O)O)cc1)/C(=C/c1ccc2c(c1)OCO2)NC(=O)c1cccc(Br)c1` gave GDH-TPI counter 22.0, MazF activator -2.6, FBA Mtb inh -3.0, Mtb bLac sens -1.4 and CCHF vOTU inh 9.8.
O=C(N/N=C/c1ccc[nH]1)c1c[nH]c2ccccc12 was read as GDH-TPI counter 32.2*, MazF activator 1.5, FBA Mtb inh 2.4 and CCHF vOTU inh 7.6.
